# Compound activity: PubChem BioAssay, The Scripps Research Institute Molecular Screening Center
# hgDAF12 agonist: agonists of H. glycines DAF-12 nuclear receptor; HEK293 GAL4-hgDAF12 UAS-luciferase reporter, agonist luminescence; normalized to butyrate control; activation, % at 6.8 µM; 370,000 tested, 1.8% active;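 active means activation above a cutoff set at the mean of all screened compounds plus 3 SD, cut at about 10% in these data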;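 further: 0% = DMSO wells and 100% = sodium butyrate wells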
# DAX1 inh-1: inhibits human nuclear receptor DAX1 | 340,000 tested, 0.99% active | P51843 | inhibition, % at 6.75 µM | AID 504766 | HEK293 Gal4-DAX1 luciferase reporter, luminescence;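 active means inhibition above the mean over all tested compounds plus 3 SD, cut at about 4.2% in these data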;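 further: 0% = DAX1-transfected cells with DMSO and 100% = empty-vector control cells with DMSO; inhibition shows as a rise in luminescence from relieved DAX1 repression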
# DAX1 inh-2: blocks DAX1 repression of SF-1 activated StAR promoter; 370,000 tested, 1.1% active; inhibition, % at 6.8 µM; HEK293T StAR-luciferase reporter, SF-1/DAX-1 repression relief;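 active means inhibition above the mean over all tested compounds plus 3 SD, cut at about 3.6% in these data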;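 further: 0% = DAX-1 cells with DMSO and 100% = cells lacking DAX-1 with DMSO; higher inhibition means more luminescence from relief of DAX-1 repression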
# AHR act: human AHR activation | 320,000 tested, 2.5% active | activation, % at 5 µM | AHR-responsive luciferase reporter cells, luminescence; in the data active means activation above about 47%;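 further: 0% = vehicle wells and 100% = reference agonist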
# ssDAF-12 act: activates DAF-12 receptor from parasite S. stercoralis; HEK293 ssDAF-12/GRIP1 lit1-tk-luc reporter, luminescence; % of 3 µM dafachronic acid response; activation, % at 6.8 µM; 370,000 tested, 1% active; AID 652126;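 active means activation above the mean over all tested compounds plus 3 SD, cut at about 0.9% in these data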;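 further: 0% = DMSO-only wells and 100% = 3 µM delta7-dafachronic acid wells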
# hcDAF-12 act: H. contortus DAF-12 activation, primary screen. activation, % at 6.8 µM. HEK293 hcDAF-12 lit1-tk-luc reporter, luminescence; 0% DMSO, 100% Δ7-dafachronic acid. 370,000 tested, 1.4% active. AID 652067;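 active means activation above the mean of all tested compounds plus 3 SD, cut at about 5.5% in these data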;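 further: 100% = response to 3 µM Δ7-dafachronic acid high control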
# LXR ag: counter-screen for hcDAF-12 agonists: agonists of human LXR-beta; shares compounds with hcDAF-12 act; AID 743027; HEK293 Gal4-LXR tk-luc reporter, luminescence, 24 h; normalized: DMSO 0%, positive control 100%; activation, % at 6.8 µM; 3,400 tested, under 10 active;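 active means mean percent activation of the reporter above a cutoff set as the average over tested compounds plus their standard deviation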
# Target sequence (P55055 whole entry, looked up, the tested form may be a part): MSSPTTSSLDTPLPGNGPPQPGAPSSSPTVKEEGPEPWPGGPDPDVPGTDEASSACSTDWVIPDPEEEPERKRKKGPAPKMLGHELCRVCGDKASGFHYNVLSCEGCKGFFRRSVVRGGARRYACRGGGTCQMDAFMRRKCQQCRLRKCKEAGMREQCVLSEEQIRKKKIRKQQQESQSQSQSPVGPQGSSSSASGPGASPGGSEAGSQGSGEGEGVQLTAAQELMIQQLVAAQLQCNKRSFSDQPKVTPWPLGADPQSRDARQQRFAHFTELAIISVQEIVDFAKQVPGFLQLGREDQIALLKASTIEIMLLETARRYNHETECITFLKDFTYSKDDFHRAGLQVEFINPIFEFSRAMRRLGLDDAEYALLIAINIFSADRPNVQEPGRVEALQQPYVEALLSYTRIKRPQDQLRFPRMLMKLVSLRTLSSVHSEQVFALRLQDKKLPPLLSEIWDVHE
# hcDAF12 ag: confirmation of H. contortus DAF-12 agonists. shares compounds with hcDAF-12 act. HEK293 hcDAF-12 lit1-tk-luc reporter, luminescence; % of Δ7-dafachronic acid response. activation, % at 6.8 µM. 3,400 tested, 61% active. AID 743032;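 active means mean activation across triplicate tests above the threshold derived from the earlier primary screen, cut at about 5.5% in these data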;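 further: 0% = DMSO only wells and 100% = 3 µM Δ7-dafachronic acid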
# An asterisk follows results filed as active; / = no result given. Most compounds without a hit are left out; they make up all but 5.7% or so of the library.
SMILES,hgDAF12 agonist,DAX1 inh-1,DAX1 inh-2,AHR act,ssDAF-12 act,hcDAF-12 act,LXR ag,hcDAF12 ag
Cc1ccc(S(=O)(=O)N2CN(CC3CCCO3)c3nc4ccccc4nc32)c(C)c1 (stereo not given),3,0,1,7,-1,8.1*,0,0
Cn1c(NC(=S)Nc2ccccc2)nc2ccccc21,11*,0,2,60*,1,7.9*,1,5
O=C(Nc1ccc2c(c1)OCCO2)C(c1ccncc1)n1c(=O)c(-c2cc3ccccc3[nH]2)nc2ccccc21 (stereo not given),12*,/,3,/,1.6*,8.8*,1,15*
Cc1cc(C)nc(N/N=C/c2cc(C)n(CC(F)(F)F)c2C)n1,1,-1,-1,24,-1,-2,/,/
Cc1cc(C)n2ncc(C(=O)Nc3ccc4c(c3)CCC4)c2n1,6,/,/,/,1,6.8*,0,6.2*
COc1ncnc2c1oc1ccccc12,8,1,1,11,0,5,/,/
O=C(Nc1cccc(C(=O)N2CCCCC2)c1)c1ccccc1Br,0,0,2,1,-1,2,/,/
CCc1nc2c(OCC3CCCCC3)cccn2c1N(C)C(=O)c1ccc(C)cc1,-4,/,-1,/,-1,-1,/,/
CCCn1c(=O)c2ccccc2n2c(SCc3nc4ccccc4s3)nnc12,8,1,3.7*,21,1.1*,9.5*,1,7.3*
Cc1ccc(-n2c3c(cc(C(=O)NC4CCSC4=O)c2=O)C(=O)CC(C)(C)C3)cc1 (stereo not given),0,0,0,2,-1,6.9*,0,-1
Cc1c(OC(=O)c2ccc([N+](=O)[O-])cc2)c2c(c[n+]1C)COC(C)(C)OC2,/,0,/,-3,/,/,/,/
COC(=O)CCN(C)CCC(=O)OC,0,2,0,3,-1,-1,/,/
Cc1ccc2ccc(C3C(=O)c4ccccc4C3=O)nc2c1,14*,1,3,58*,1.8*,15*,2,19*
CN1CCC(N(C)C(=O)c2cc(=O)c3ccccc3o2)CC1,-1,1,0,5,-1,0,/,/
c1ccc2nc(-c3nc4ccccc4o3)ccc2c1,4,-3,1,90*,0,13*,2,23*
O=C(Cn1cc([N+](=O)[O-])cn1)NCc1cc2ccccc2[nH]1,2,0,0,16,0,8.0*,0,4
CCCCNC(=O)N(O)C1N(/N=C/c2cccnc2)C(=S)SC1(C)C (stereo not given),-1,-1,0,-4,-1,-2,/,/
CCCNC(=O)C1CC(c2ccccc2[N+](=O)[O-])=NO1 (stereo not given),2,1,0,34,-1,3,/,/
COc1ccc(CC(=O)Nc2ccc(NC(=O)c3ccccc3F)cc2)cc1,1,0,0,-5,-2,9.8*,0,0
COc1ccc(CCN2C(=O)CS/C2=N\NC(=O)c2ccc(C(C)(C)C)cc2)cc1OC,-4,-3,-1,43,-2,-2,/,/
CC/C(=N/NC(=O)c1ccc2c(c1)OCO2)c1ccccc1O,4,4.9*,0,11,1.1*,14*,0,0
N#Cc1c(NC(=O)c2cccnc2)sc2c1CCC2,6,-1,0,44,-1,0,/,/
Cc1ccc(C(=O)NNC(=O)CSc2nnc(C3CC3)n2C)cc1,1,-2,0,-5,-1,1,/,/
O=C(CN1CCCCCC1)N/N=C/c1ccc2ccccc2c1,4,1,1,/,0,8.1*,0,2
Cc1ccc(NC(=O)c2sc(N)nc2C)cc1,11*,1,1,61*,0,6.9*,1,5
SMILES,hgDAF12 agonist,DAX1 inh-1,DAX1 inh-2,AHR act,ssDAF-12 act,hcDAF-12 act,LXR ag,hcDAF12 ag
CC(=O)N1SC(N)=NC1c1ccccc1 (stereo not given),1,0,0,1,0,0,/,/
CC(=O)C1=C(O)C(=O)N(CCc2ccccc2)C1c1ccccc1[N+](=O)[O-] (stereo not given),3,3,0,49*,0,7.3*,0,1
COc1cccc(C(=O)Nc2ccc(NC(=O)C3C4C=CC(C4)C3C(=O)O)cc2)c1 (stereo not given),11*,0,3,73*,1.0*,12*,0,3
CCc1cccc(NC(=O)CN(c2ccc(OC)cc2)S(=O)(=O)c2c(C)n[nH]c2C)c1,-2,1,0,14,-1,-2,/,/
C[C@@H]1C=CCCO[C@]12C(=O)N(CC1CC1)c1ccccc12,4,/,0,/,-1,-1,/,/
COc1ccc2c(C(=O)c3ccc(Cl)cc3)n(CCCC(N)=O)[n+]([O-])c2c1,0,1,0,25,0,6.9*,0,4
C=CCNC(=O)c1nn2cccnc2c1Cl,0,1,2,14,-1,-1,/,/
CN1CCc2c(sc(/N=C/c3c[nH]c4ccccc34)c2C#N)C1,4,/,2,48*,1,8.7*,1,9.0*
Cc1ccc(S(=O)(=O)N2CCOCC2)cc1C(=O)Nc1nc2ccccc2[nH]1,3,0,2,25,0,7.9*,0,5
Cc1ccc(NC(=O)Cn2nnc3ccccc32)cc1,9,/,2,7,0,5,/,/
CC(=O)N1CCN(C(=O)COC(=O)c2ccc(S(C)(=O)=O)cc2)CC1,1,4,0,1,0,0,/,/
COCCCNC(=O)c1ccc(S(=O)(=O)c2ccc(Cl)cc2)c(NC(C)=O)c1,0,-2,0,1,-1,3,/,/
COC(=O)C12C=C3CC(C)=C3C(=O)N1Cc1[nH]c3ccccc3c1C2 (stereo not given),2,/,0,/,0,8.1*,0,5.9*
O=C(Cc1ccccc1)Nc1cc2c(cc1Cl)OCCCO2,9,2,1,0,0,2,/,/
O=C(NCCc1ccccc1)C1CCC(=O)N(CCCN2CCCC2=O)C1 (stereo not given),1,1,0,3,1.9*,7.8*,0,1
O=c1cccc2n1Cc1cc3ccccc3nc1-2,10,3,2,58*,0,14*,1,9.7*
Cc1ccc(Nc2nc(=O)c3cccnc3s2)cc1,9,1,2,69*,1.3*,11*,1,9.3*
COc1ccc(Cc2c(-c3ccc(C)cc3)nc3cc(C)c(Br)c(C)n23)c(C)c1,11*,/,3,/,2.1*,11*,0,6.1*
